Experimental data as given in the supplement of paper PMC6522484.
± gives the standard deviation of the averaged measurements.

Tests used:
DLD1 [1] = test: cell viability (CellTiter-Glo) relative to plate median (fraction of plate median); higher = more viable cells; conditions: 5 µM; treatment time 24 h; reporter: 7TFP
Summary of the method: (§1)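 On parallel plates, a Tecan F500 reader recorded either firefly luciferase or CellTiterGlo luminescence. The plates held colorectal cancer cells stably transduced with lentiviral TCF/Wnt firefly luciferase reporters (7TFP or TCF4/Wnt), seeded in 384-well format and treated 24 h later with library compounds at a final 5 µM for 24 h. Per-well signals were normalised to the plate median (webcellHTS2, additive, no log transformation), and two independent replicates were averaged.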

HCT116 = test: as above; conditions: 5 µM; treatment time 24 h; reporter: TCF4/Wnt
Summary of the method: as §1

SW480 [2] = test: as above; conditions: 5 µM; treatment time 24 h; reporter: 7TFP
Summary of the method: as §1

DLD1 [3] = test: TCF/Wnt firefly luciferase reporter signal relative to plate median (fraction of plate median); higher = higher Wnt reporter signal; conditions: 5 µM; treatment time 24 h; reporter: 7TFP
Summary of the method: as §1

SW480 [4] = test: as above; conditions: 5 µM; treatment time 24 h; reporter: 7TFP
Summary of the method: as §1

SMILES | cell viability (DLD1 [1]) | cell viability (HCT116) | cell viability (SW480 [2]) | TCF/Wnt firefly luciferase reporter signal (DLD1 [3]) | TCF/Wnt firefly luciferase reporter signal (SW480 [4])
Oc1c(Cl)cc(Cl)c2cccnc12 | 0.9925 ± 0.00071 | 1.02 ± 0.081 | 0.963 ± 0.033 | 1.03 ± 0.16 | 1.07 ± 0.021
CC(=O)OCC(OC(C)=O)C(OC(C)=O)C(OC(C)=O)C(OC(C)=O)C(COC(C)=O)OC(C)=O (stereo not given) | 1.06 ± 0.071 | 1 ± 0.066 | 1.045 ± 0.0071 | 0.987 ± 0.047 | 0.96 ± 0.037
OC(CCN1CCCC1)(c1ccccc1)C1CCCCC1 (stereo not given) | 1.03 | 1.01 ± 0.043 | 1.03 ± 0.054 | 1.12 ± 0.15 | 0.981 ± 0.017
CO[C@H]1C[C@H](O[C@@H]2/C(C)=C/C[C@@H]3C[C@@H](C[C@]4(CC[C@H](C)[C@@H](C5CCCCC5)O4)O3)OC(=O)[C@@H]3C=C(C)/C(=N/O)[C@H]4OC/C(=C\C=C\[C@@H]2C)[C@]43O)O[C@@H](C)[C@@H]1O | 0.919 ± 0.021 | 0.962 ± 0.038 | 0.962 ± 0.037 | 1.05 ± 0.021 | 1.08 ± 0.035
C[C@@H]1OC(=O)C2=C1O[C@@H]1[C@@H](O)[C@]3(O)CCCC[C@H]3[C@](C)(C2=O)[C@@H]1C [Dihydrotetrodecamycin] | 1.08 ± 0.057 | 1.05 ± 0.071 | 1.065 ± 0.0071 | 1.08 ± 0.15 | 1.04 ± 0.069
O=C(O[C@@H]1Cc2c(O)cc(O)cc2O[C@@H]1c1cc(O)c(O)c(O)c1-c1c([C@H]2Oc3cc(O)cc(O)c3C[C@H]2OC(=O)c2cc(O)c(O)c(O)c2)cc(O)c(O)c1O)c1cc(O)c(O)c(O)c1 | 1.08 ± 0.05 | 1.15 ± 0.12 | 1.035 ± 0.0071 | 1.03 ± 0.11 | 1.01 ± 0.047
Nc1nc(N)c2nc(-c3ccccc3)c(N)nc2n1 | 0.843 ± 0.047 | 0.898 ± 0.0042 | 0.956 ± 0.037 | 1.11 ± 0.085 | 1.05 ± 0.028
CC1(C)CC[C@]2(C(=O)O)CC[C@]3(C)C(=CCC4[C@@]5(C)CC[C@@H](O)C(C)(C)C5CC[C@]43C)C2C1 (stereo not given in full) | 0.967 ± 0.032 | 1.11 ± 0.092 | 1.08 ± 0.014 | 0.955 ± 0.093 | 0.9805 ± 0.005
CO[C@H]1C[C@H](O[C@H]2[C@H](C)[C@@H](O[C@@H]3O[C@H](C)C[C@H](N(C)C)[C@H]3OC(C)=O)[C@@H](C)C[C@@]3(CO3)C(=O)[C@H](C)[C@@H](OC(C)=O)[C@@H](C)[C@@H](C)OC(=O)[C@@H]2C)O[C@@H](C)[C@@H]1OC(C)=O | 1.06 | 1.01 ± 0.19 | 0.956 ± 0.03 | 1.03 ± 0.11 | 0.945 ± 0.12
CCn1cc(C(=O)O)c(=O)c2ccc(C)nc21 | 0.975 ± 0.16 | 0.9905 ± 0.0078 | 0.975 ± 0.016 | 1.07 ± 0.12 | 1.02 ± 0.028
CCCCCCCCCCCCCCCCCCCCCCO | 1.04 ± 0.076 | 0.941 ± 0.065 | 0.97 ± 0.036 | 0.869 ± 0.032 | 0.927 ± 0.066
CCCCCCCCCCCCCCCCCCOCC(O)CO (stereo not given) | 0.991 ± 0.084 | 0.989 ± 0.073 | 1.02 ± 0.021 | 1.035 ± 0.0071 | 1.01 ± 0.09
O=c1cc(-c2cccc(O)c2)oc2ccc(O)cc12 | 1.05 ± 0.09 | 0.98 ± 0.0057 | 1 ± 0.036 | 1.19 ± 0.16 | 1.19 ± 0.14
COc1ccc(C(=O)c2ccc(O)cc2)c(O)c1O | 1.015 ± 0.0071 | 0.971 ± 0.028 | 1.04 ± 0.078 | 1.03 ± 0.028 | 1.06 ± 0.057
